For 11 molecules, Percent Effect results are on record in ChEMBL document CHEMBL3988442, “University of Dundee, Small-Polar-MMV Screening Library” (2021).

For some of these results: Potency and affinity values are given separately.

Set-up in all cases: scale not given: direction of the effect not stated beside the values
Assay [1] addresses Protein translocase subunit SecA (Escherichia coli (strain K12)) (UniProt P10408). The assay can be described thus: Assay to Identify E. coli SecA ATPase Inhibitors. The assay is classed as functional. The conditions noted are these: 30 µM.
Assay [2] addresses T1, Ubiquitin-activating enzyme e1, putative (Leishmania donovani (strain BPK282A1)) (UniProt E9BSI1).
T1 sequence (whole entry): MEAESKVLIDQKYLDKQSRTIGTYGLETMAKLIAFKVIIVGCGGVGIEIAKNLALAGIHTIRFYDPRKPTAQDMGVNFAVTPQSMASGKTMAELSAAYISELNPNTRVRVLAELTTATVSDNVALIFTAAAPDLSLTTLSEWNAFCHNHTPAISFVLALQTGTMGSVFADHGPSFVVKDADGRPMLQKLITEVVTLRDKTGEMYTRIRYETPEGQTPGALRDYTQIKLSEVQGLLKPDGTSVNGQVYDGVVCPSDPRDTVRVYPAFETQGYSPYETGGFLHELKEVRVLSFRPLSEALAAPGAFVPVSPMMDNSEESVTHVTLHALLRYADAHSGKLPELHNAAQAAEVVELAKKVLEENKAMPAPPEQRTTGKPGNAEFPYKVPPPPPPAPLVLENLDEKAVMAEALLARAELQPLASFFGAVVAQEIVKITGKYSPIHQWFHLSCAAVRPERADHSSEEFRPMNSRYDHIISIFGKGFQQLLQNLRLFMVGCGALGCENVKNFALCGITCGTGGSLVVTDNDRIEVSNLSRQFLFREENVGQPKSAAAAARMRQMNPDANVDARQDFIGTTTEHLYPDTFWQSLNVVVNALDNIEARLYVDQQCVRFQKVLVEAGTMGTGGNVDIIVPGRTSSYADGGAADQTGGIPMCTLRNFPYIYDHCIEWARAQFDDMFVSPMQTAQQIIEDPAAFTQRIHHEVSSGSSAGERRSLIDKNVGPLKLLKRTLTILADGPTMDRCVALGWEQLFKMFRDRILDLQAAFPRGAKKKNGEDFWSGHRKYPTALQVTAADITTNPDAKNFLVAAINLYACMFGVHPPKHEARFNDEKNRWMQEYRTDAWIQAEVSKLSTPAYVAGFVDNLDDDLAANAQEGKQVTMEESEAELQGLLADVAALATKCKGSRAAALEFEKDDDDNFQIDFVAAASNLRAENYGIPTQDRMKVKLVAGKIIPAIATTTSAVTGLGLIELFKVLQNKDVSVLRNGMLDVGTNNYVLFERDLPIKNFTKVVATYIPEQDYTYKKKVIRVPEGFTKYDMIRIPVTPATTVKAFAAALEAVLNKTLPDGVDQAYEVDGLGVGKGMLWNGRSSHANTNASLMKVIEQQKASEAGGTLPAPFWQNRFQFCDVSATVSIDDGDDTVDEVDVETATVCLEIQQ
The assay is described as follows: Leishmania donovani Ubiquitin Activating Enzyme (LdE1). As to conditions: 30 µM. The assay is classed as functional.

The target in assay [3] is AMP-activated protein kinase, AMPK (Homo sapiens) (UniProt P54646+O43741+P54619+Q9UGJ0+Q9Y478+Q13131+Q9UGI9). The assay can be described thus: AMP-dependent Kinase enzyme assay. An in vitro enzyme assay that detects ADP turnover that is directly proportional to AMPK activity. This uses naive AMPK that is activated during the assay with MK-8722. The assay is classed as functional. As to conditions: 30 µM.

Assay [4] deals with Sialic acid-binding Ig-like lectin 9 (Homo sapiens) (UniProt Q9Y336). The assay can be described thus: Hs-Siglec9 ALPHAscreen SOP 20170721. As to conditions: 10 µM. Background: Alpha assays give light when donor and acceptor beads are brought close together.
Another assay deals with Trypanosoma cruzi. The assay is described as follows: Trypanosoma cruzi phosphomannomutase and mannose-1-phosphate guanylyltransferase assay. The assay is classed as functional. As to conditions: 10 µM.
In assay [5] the target is T2, Arginase-2, mitochondrial (Homo sapiens) (UniProt P78540).
T2 sequence (whole entry): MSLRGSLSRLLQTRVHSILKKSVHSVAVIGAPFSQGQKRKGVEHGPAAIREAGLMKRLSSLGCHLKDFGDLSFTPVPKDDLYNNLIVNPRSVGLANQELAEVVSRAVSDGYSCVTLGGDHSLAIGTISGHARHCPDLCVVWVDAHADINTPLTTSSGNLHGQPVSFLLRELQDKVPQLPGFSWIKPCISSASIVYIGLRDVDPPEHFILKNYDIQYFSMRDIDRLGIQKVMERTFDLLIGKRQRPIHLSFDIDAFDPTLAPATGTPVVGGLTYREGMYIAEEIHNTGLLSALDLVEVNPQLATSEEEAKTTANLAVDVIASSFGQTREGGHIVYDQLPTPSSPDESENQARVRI
The assay is described as follows: in vitro enzyme assay to detect the production of urea directly proportional to the activity of Arginase II. Further: in the data most compounds retested in dose-response had high values. The assay is classed as functional. As to conditions: 33.3 µM.

For assay [6], the target named is T3, Proteasome subunit beta (Trypanosoma cruzi) (UniProt O96673).
T3 sequence (whole entry): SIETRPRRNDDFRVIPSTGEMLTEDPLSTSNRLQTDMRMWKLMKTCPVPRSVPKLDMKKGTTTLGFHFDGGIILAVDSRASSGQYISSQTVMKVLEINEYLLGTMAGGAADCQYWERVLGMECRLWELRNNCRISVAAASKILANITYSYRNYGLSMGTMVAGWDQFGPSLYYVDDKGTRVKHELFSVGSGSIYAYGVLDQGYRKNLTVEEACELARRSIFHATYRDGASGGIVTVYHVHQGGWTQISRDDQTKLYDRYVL
The assay is described as follows: Trypanosoma cruzi proteasome chymotrypsin-like activity (TcProtChymo) assay. Further: in the data most compounds retested in dose-response had high values. As to conditions: 9.37 µM. It counts as functional.

A further assay is filed under the species Homo sapiens. The assay is described as follows: To identify inhibition of the IFN signalling (Jak-Stat) pathway via expression of an eGFP reporter gene under the control of an IFN-stimulated response element (ISRE) containing MxA promoter. It counts as functional. As to conditions: 30 µM. A general note: Reporter assays use an easily measured gene product as a stand-in for the process of interest.

For assay [7], the target named is T4, Tyrosyl-tRNA synthetase, putative (Trypanosoma cruzi (strain CL Brener)) (UniProt Q4DSP6).
T4 sequence (whole entry): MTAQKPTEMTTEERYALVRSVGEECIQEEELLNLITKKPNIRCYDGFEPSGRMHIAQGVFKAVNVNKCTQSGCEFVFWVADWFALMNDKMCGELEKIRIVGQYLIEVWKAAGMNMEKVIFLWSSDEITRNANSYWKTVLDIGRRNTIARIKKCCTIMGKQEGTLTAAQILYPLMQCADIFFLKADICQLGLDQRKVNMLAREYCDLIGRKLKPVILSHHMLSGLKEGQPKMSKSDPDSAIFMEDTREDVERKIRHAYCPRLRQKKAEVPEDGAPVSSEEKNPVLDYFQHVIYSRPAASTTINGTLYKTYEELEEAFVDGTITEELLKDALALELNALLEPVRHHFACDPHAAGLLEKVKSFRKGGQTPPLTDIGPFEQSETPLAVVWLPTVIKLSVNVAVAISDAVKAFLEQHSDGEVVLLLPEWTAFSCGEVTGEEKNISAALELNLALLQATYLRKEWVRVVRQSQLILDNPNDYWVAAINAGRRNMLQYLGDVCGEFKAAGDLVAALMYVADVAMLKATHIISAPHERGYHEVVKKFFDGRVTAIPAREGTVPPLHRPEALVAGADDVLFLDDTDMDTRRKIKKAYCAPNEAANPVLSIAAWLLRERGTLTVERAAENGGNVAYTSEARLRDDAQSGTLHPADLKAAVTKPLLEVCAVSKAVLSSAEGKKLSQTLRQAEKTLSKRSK
The assay is described as follows: Trypanosoma cruzi tyrosyl tRNA synthetase (TcYRS) _High Tyrosine SOP. Further: in the data most compounds retested in dose-response had high values. It counts as functional. As to conditions: 30 µM.

Assay [8] has as its target T4, Tyrosyl-tRNA synthetase, putative (Trypanosoma cruzi (strain CL Brener)). The assay can be described thus: Trypanosoma cruzi tyrosyl tRNA synthetase (TcYRS) SOP. The assay is classed as functional. As to conditions: 30 µM.
For assay [9], the target named is Chromo domain-containing protein 1 (Saccharomyces cerevisiae (strain ATCC 204508 / S288c) (Baker's yeast)) (UniProt P32657). The assay is described as follows: ScCHD-1 Enzyme Inhibition Assay. Further: in the data most compounds retested in dose-response had high values. The assay is classed as functional. The conditions noted are these: 30 µM.
Sequence of Chromo domain-containing protein 1 (Saccharomyces cerevisiae (strain ATCC 204508 / S288c) (Baker's yeast)) (P32657 whole entry, the tested form may be a part): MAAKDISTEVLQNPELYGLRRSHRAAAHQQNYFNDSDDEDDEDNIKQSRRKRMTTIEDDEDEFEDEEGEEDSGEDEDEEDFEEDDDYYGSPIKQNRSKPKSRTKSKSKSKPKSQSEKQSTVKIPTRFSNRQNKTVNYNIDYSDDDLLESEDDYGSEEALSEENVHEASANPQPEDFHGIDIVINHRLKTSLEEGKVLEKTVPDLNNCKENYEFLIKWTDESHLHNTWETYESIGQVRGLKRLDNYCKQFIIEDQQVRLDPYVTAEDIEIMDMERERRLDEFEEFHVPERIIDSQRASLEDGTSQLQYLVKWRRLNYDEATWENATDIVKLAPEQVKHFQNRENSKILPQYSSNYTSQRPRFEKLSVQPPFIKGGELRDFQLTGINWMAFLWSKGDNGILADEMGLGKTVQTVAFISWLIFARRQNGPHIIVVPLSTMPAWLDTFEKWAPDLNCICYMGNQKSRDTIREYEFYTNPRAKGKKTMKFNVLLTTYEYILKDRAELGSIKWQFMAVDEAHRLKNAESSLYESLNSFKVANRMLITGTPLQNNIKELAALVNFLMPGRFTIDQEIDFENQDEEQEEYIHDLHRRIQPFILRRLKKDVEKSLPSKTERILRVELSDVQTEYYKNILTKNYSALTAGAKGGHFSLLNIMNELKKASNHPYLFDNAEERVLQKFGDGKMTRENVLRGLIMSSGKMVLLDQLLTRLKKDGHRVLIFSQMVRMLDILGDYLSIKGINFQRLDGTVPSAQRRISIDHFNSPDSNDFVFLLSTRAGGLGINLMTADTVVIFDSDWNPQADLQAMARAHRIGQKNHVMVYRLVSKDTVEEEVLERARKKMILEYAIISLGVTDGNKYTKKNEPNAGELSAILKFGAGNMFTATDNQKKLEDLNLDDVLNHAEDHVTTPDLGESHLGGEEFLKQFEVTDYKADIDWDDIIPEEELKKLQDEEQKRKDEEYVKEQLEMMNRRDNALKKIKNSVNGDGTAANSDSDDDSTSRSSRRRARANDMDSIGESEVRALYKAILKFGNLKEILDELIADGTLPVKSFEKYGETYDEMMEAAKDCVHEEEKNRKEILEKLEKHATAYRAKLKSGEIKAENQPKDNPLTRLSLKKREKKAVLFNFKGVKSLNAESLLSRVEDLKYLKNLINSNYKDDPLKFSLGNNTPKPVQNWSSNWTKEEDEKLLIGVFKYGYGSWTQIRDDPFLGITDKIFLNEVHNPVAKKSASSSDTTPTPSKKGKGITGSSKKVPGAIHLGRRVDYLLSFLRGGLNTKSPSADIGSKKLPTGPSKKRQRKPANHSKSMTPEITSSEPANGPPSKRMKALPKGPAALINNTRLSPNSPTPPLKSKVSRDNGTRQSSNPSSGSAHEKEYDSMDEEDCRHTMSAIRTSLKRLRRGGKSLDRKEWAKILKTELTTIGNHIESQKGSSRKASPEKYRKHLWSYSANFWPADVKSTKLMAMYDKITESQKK

Sequence of Sialic acid-binding Ig-like lectin 9 (Homo sapiens) (Q9Y336 whole entry): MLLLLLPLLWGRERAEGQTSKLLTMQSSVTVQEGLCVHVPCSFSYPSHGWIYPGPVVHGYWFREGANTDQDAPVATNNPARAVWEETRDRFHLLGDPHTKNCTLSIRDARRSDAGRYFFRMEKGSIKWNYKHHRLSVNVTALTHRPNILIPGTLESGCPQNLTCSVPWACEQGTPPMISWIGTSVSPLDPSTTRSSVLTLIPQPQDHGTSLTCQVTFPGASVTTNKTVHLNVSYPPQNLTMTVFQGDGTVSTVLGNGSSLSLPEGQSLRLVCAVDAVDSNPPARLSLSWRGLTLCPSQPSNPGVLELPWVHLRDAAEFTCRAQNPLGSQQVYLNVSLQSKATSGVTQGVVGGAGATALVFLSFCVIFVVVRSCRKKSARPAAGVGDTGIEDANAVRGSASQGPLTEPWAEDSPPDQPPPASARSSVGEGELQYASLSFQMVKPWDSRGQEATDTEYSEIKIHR
Sequence of Protein translocase subunit SecA (Escherichia coli (strain K12)) (P10408 whole entry): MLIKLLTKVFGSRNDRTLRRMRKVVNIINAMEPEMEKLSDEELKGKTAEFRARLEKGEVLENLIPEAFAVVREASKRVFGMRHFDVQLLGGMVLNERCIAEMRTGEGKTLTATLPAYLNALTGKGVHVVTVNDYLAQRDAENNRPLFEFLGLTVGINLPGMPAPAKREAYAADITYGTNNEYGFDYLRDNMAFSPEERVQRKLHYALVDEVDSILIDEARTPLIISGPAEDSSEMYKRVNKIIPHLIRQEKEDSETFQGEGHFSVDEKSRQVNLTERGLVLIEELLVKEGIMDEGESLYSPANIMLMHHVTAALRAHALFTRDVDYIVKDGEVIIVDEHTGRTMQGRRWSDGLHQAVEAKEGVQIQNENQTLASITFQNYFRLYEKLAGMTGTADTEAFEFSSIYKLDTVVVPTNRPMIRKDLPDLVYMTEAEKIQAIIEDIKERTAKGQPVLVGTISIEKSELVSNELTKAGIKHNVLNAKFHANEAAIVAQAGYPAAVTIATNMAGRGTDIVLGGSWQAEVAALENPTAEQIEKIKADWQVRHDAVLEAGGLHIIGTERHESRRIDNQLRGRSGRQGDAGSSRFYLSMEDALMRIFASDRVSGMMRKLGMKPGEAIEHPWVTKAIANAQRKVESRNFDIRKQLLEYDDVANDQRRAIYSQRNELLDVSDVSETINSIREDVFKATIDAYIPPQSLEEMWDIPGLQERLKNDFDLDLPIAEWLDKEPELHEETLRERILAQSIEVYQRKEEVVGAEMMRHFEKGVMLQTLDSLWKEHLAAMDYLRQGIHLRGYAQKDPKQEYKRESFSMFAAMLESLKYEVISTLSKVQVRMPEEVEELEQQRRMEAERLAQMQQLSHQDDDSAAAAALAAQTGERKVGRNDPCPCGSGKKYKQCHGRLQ

As to `CN(Cc1cccc(F)c1)C1CCN(CCc2ccccn2)CC1`, the Percent Effect was -3.25% in [1]; 21.6% in assay [2]; -5.03% in assay [3]; -1.38% in [4]; -0.65% in the assay with Trypanosoma cruzi; -1.29% in assay [5]. In addition, the Percent Effect in [6] is 9.34%; in the assay listed under Homo sapiens, 20.8%; in assay [7] it was 3.96%; in assay [8], 13.4%; in [9] it was -4.09%.

On to `Cc1nc(C2CCCN(C(=O)C(C)(C)n3cc(Cl)cn3)C2)no1` (stereo unspecified), for which the Percent Effect in assay [1] was -1.25%; in assay [2], 3.8%; in [3] it was -0.545%; in assay [4], 3.13%; in the assay on Trypanosoma cruzi, 2.77%; in [5], 3.23%. Besides, the Percent Effect in assay [6] was 0.343%; in the assay listed under Homo sapiens, -9.61%; in assay [7], 6.25%; in assay [8] it was 7.59%; in assay [9], -13.7%.

Regarding `CCc1n[nH]c(C2CN(C(=O)c3csnn3)CCO2)n1` (stereo unspecified), the Percent Effect is -7.28% in assay [1]; 10.4% in assay [2]; 0.934% in [3]; 4.09% in [4]; 7.15% in the assay with Trypanosoma cruzi; -5.26% in [5]. For the same molecule, the Percent Effect in assay [6] is 6.06%; in the assay listed under Homo sapiens it was 3.52%; in [7], 2.86%; in [8] it was 11.8%; in assay [9], -11.6%.

Turning to `Cc1cc(C)c2c(c1)C1(CC(=O)Nc3c1cnn3C(C)C)C(=O)N2` (stereo unspecified), the Percent Effect is 0.0889% in assay [1]; 4% in assay [2]; 4.34% in assay [3]; 1.54% in [4]; 0.982% in the assay with Trypanosoma cruzi; -6.16% in assay [5]. Besides, the Percent Effect in assay [6] is 8.87%; in the assay filed under Homo sapiens, 21.1%; in assay [7], 3.17%; in assay [8], 2.56%; in assay [9] it was -5.39%.

On to `Cc1nn(C)c(C)c1C1CCCN1CC(=O)Nc1ccncc1` (stereo unspecified), for which the Percent Effect in [1] is -3.89%; in assay [2] it was -2.7%; in [3] it was -12%; in assay [4] it was -1.63%; in the assay with Trypanosoma cruzi it was -3.49%; in assay [5], 4.41%. Besides, the Percent Effect in [6] was -2.88%; in the assay filed under Homo sapiens, 7.51%; in assay [7], -0.493%; in [8], -11.1%; in assay [9], 4.66%.

On to `COC(=O)C(c1cc(F)ccc1F)N(C)C(=O)c1cccnc1O` (stereo unspecified), for which the Percent Effect in assay [1] is -4.02%; in assay [2] it was 6.33%; in assay [3] it was 7.36%; in [4], -2.25%; with Trypanosoma cruzi, -1.33%; in assay [5], 0.645%. Further, the Percent Effect in assay [6] was 10.3%; in the assay listed under Homo sapiens, -7.9%; in assay [7] it was 1.04%; in [8] it was 12.7%; in assay [9], -12.9%.

Consider `COc1cccc(N2CCN(CC(O)c3ccc(C)cc3)CC2)c1` (stereo unspecified), for which the Percent Effect is -1.61% in assay [1]; 21.1% in assay [2]; -2.12% in assay [3]; -9.96% in assay [4]; 0.292% with Trypanosoma cruzi; 0% in assay [5]. Besides, the Percent Effect in assay [6] came to 17%; in the assay listed under Homo sapiens it was 3.85%; in assay [7], 5.32%; in assay [8], 20.8%; in assay [9], 21%.

Regarding `CCc1ccccc1NC(=O)N1CCn2cnc(COC)c2C1`, the Percent Effect in assay [1] was -3.57%; in assay [2], 8.11%; in assay [3], -9.76%; in assay [4], 17.5%; in the assay with Trypanosoma cruzi, 5.38%; in [5] it was 15.1%. Moreover, the Percent Effect is 0.601% in assay [6]; 17.8% in the assay filed under Homo sapiens; 5.38% in assay [7]; -1.24% in assay [8]; -5.57% in assay [9].

For the molecule `CN(C)CC(=O)N1CCOCC2(C1)CN(c1ccccc1)C(=O)CO2` (stereo unspecified), the Percent Effect is 1.58% in assay [1]; 8% in assay [2]; 11.2% in assay [3]; -1.53% in assay [4]; -4.05% with Trypanosoma cruzi; -56.8% in assay [5]. The Percent Effect in assay [6] was 3.08%; in the assay filed under Homo sapiens it was -9.58%; in assay [7], 5.21%; in assay [8] it was -22.5%; in [9], -7.95%.

On to `O=C(c1nc(-c2ccc3cc[nH]c3c2)no1)N1CCCC1`, for which the Percent Effect was -4.98% in assay [1]; -12% in [2]; 2.17% in [3]; 2.62% in assay [4]; 5.11% with Trypanosoma cruzi; -3.7% in assay [5]. The Percent Effect in [6] is 11.7%; in the assay listed under Homo sapiens, -6.53%; in [7], 0%; in assay [8], -2.56%; in assay [9], -3.18%.

Take `COCCN1C(=O)C[C@H]2[C@H]1CCN2Cc1cccc(C#N)c1`: the Percent Effect in assay [1] is -2.88%; in [2] it was 2.67%; in assay [3], 7.27%; in assay [4], -1.09%; with Trypanosoma cruzi, -2.95%; in [5] it was 3.03%. In addition, the Percent Effect is 5.9% in assay [6]; 6.32% in the assay listed under Homo sapiens; 1.06% in assay [7]; 1.28% in [8]; 1.66% in assay [9].
